Structures are written as SMILES. Active and inactive are the calls of the source.

A short description of assay [1]: optical density shifts of acrAB sulA E. coli – strain DRC41, OD650, 48 h, E. coli filamentation inducer project, primary screen (AID 1152).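 Also: E. coli MC1000 strain DRC41 lacking acrAB efflux pump and sulA.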 As to conditions: higher = more signal, called active from +8 up or from −8 down.
A short description of assay [2]: probe aLefty1 binding on compound microarray – biochemical, small-molecule microarray, 635/667 nm fluorescence, primary screen (AID 1153).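 Also: score merges spot fluorescence with signal-to-noise ratio from the scanned slide images.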 As to conditions: higher = more signal.
The nature of assay [3]: plasmodial surface anion channel blockers, osmotic lysis – cell-based, P. falciparum Indochina, OD700, 1 h, primary screen (AID 1154). The note with it: P. falciparum Indochina infected RBC osmotic lysis, higher = more signal, called active from +8 up or from −8 down.
Assay [4] in a line: plasmodial surface anion channel blockers, osmotic lysis – cell-based, P. falciparum Indochina, OD700, 2 h, primary screen (AID 1155).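 Also: lysis reports solute entry through the parasite surface anion channel PSAC.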 The note with it: P. falciparum Indochina infected erythrocytes, higher = more signal, called active from +8 up or from −8 down.
A short description of assay [5]: changes in parasitized red cell lysis, either direction – P. falciparum Indochina, OD700, 3 h, PSAC antagonist project, primary screen (AID 1156). The note with it: P. falciparum-infected erythrocytes, osmotic lysis, higher = more signal, called active from +8 up or from −8 down.
Assay [6] can be described thus: plasmodial surface anion channel blockers, osmotic lysis – cell-based, P. falciparum Indochina, OD700, 18 h, primary screen (AID 1157). As to conditions: P. falciparum Indochina infected erythrocytes, osmotic lysis OD700, 18 h; higher = more signal, called active from +8 up or from −8 down.
Assay [7] in a line: S6 kinase pathway phospho-S6 level changes – cell-based, A549, cytoblot, luminescence, serum-stimulated, primary screen (AID 1158).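 Also: serum-stimulated A549 lung adenocarcinoma cells; signal is phosphorylated S6 detected by cytoblot immunostaining with HRP secondary.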 The note with it: 5 h, higher = more signal.
Assay [8] has as its target NADPH oxidase 2 (Homo sapiens) (UniProt P04839). Description: compounds shifting NOX2 Amplex Red fluorescence – cell-based, HEK293-NOX2, PMA-stimulated, NOX inhibitor project, primary screen (AID 1159). Also: test concentration not given here. The note with it: 45 min, higher = more signal, called active from +8 up or from −8 down.
The target of assay [9] is NADPH oxidase 4 (Homo sapiens) (UniProt Q9NPH5). Briefly: compounds shifting NOX4 Amplex Red fluorescence – cell-based, HEK293-NOX4, tetracycline-induced, NOX inhibitor project, primary screen (AID 1160). The note with it: HEK293-NOX4, Amplex Red H2O2 fluorescence, 45 min; higher = more signal, called active from +8 up or from −8 down.
Sequence of NADPH oxidase 4 (Homo sapiens) (Q9NPH5 whole entry, looked up): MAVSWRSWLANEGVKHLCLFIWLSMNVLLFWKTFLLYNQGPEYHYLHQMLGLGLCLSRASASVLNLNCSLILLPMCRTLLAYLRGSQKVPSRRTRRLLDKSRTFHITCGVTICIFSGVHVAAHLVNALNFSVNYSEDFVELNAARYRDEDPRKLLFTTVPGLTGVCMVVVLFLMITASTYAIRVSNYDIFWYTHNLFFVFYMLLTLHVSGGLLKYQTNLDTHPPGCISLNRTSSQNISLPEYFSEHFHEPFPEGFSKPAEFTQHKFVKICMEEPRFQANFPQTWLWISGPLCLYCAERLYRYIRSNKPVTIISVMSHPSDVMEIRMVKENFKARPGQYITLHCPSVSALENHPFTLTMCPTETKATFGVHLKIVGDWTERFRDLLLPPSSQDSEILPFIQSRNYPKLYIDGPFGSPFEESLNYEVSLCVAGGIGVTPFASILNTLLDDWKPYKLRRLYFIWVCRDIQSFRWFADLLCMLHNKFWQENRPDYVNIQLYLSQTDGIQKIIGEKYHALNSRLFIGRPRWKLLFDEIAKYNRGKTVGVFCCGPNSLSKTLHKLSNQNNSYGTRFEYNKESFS
Assay [10] addresses NADPH oxidase 5 (Homo sapiens) (UniProt Q96PH1). Description: compounds shifting NOX5 Amplex Red fluorescence – cell-based, HEK293-NOX5, NOX inhibitor project, primary screen (AID 1161). The note with it: HEK293-NOX5, ionomycin, 45 min, higher = more signal.
Assay [11] is described as follows: compound effects on lung adenocarcinoma cell viability – A549, calcein-AM fluorescence, 48 h, basal, profiling panel (AID 1162). Also: test concentration not given here. As to conditions: higher = more signal.
The nature of assay [12]: compound effects on differentiated 3T3-L1 adipocyte viability – cell-based, 3T3-L1 adipocytes, calcein-AM fluorescence, 48 h, basal, profiling panel (AID 1163). Also: test concentration not given here. The note with it: 3T3-L1 adipocytes viability, higher = more signal.
Assay [13] is described as follows: compound effects on hepatocellular carcinoma cell viability – HepG2, calcein-AM fluorescence, 48 h, basal, profiling panel (AID 1164). Also: test concentration not given here. As to conditions: higher = more signal.
Assay [14] is described as follows: compound effects on multiple myeloma cell viability – MM1S, calcein-AM fluorescence, 48 h, basal, profiling panel (AID 1165).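 Also: viability of MM1S multiple myeloma cells under basal unstimulated conditions; test concentration not given here.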 The note with it: higher = more signal.
Assay [15] can be described thus: calcein-AM signal in unstimulated myeloma cells – cell-based, calcein-AM fluorescence, 48 h, PK04 Diversity Set, profiling panel (AID 1166).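 Also: cells grown under basal conditions without added stimulus; test concentration not given here.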 The note with it: RPMI8226 myeloma viability, higher = more signal.
A short description of assay [16]: JC-1 mitochondrial signal, unstimulated HepG2 cells – cell-based, JC-1 fluorescence, 24 h, 100 nL compound, profiling panel (AID 1167). Also: test concentration not given here. As to conditions: HepG2 mitochondrial potential, higher = more signal.
A short description of assay [17]: JC-1 mitochondrial signal, unstimulated adipocytes – cell-based, JC-1 fluorescence, 3T3-L1 adipocytes, 24 h, 100 nL compound, profiling panel (AID 1168). Also: test concentration not given here. As to conditions: JC-1 mitochondrial fluorescence, higher = more signal, called active from +8 up or from −8 down.
Assay [18] can be described thus: JC-1 mitochondrial signal, unstimulated myeloma cells – cell-based, JC-1 fluorescence, RPMI8226, 24 h, 100 nL compound, profiling panel (AID 1169). Also: test concentration not given here. The note with it: JC-1 mitochondrial potential fluorescence, higher = more signal.
The nature of assay [19]: JC-1 mitochondrial signal, unstimulated MM1S myeloma – cell-based, JC-1 fluorescence, 24 h, 100 nL compound, profiling panel (AID 1170). Also: test concentration not given here. The note with it: MM1S mitochondrial potential, higher = more signal.
Assay [20] is described as follows: resazurin metabolic signal in A549 cells – cell-based, resazurin fluorescence, 24 h, PK04 Diversity Set, profiling panel (AID 1171). Also: test concentration not given here. As to conditions: A549 viability, higher = more signal, called active from +8 up or from −8 down.

Sequence of NADPH oxidase 5 (Homo sapiens) (Q96PH1 whole entry, looked up): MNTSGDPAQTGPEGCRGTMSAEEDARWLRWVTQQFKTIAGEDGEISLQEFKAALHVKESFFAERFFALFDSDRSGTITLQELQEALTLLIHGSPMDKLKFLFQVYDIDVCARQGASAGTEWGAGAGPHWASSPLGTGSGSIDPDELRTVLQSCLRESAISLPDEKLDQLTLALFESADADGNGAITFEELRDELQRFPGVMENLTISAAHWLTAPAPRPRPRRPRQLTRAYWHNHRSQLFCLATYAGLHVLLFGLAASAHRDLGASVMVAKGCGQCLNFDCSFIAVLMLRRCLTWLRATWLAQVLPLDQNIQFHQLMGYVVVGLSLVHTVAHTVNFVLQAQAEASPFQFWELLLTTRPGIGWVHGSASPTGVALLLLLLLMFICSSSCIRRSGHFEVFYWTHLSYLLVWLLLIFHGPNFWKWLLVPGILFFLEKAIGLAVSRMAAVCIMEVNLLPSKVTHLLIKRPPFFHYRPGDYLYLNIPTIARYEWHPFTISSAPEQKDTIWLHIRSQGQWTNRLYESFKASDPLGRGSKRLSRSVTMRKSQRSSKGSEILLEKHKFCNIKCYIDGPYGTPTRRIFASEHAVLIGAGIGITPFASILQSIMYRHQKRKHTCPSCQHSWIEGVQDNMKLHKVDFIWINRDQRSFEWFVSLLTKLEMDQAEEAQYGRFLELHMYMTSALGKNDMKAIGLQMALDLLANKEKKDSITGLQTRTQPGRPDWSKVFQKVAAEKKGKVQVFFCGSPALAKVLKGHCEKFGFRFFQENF
Sequence of NADPH oxidase 2 (Homo sapiens) (P04839 whole entry, looked up): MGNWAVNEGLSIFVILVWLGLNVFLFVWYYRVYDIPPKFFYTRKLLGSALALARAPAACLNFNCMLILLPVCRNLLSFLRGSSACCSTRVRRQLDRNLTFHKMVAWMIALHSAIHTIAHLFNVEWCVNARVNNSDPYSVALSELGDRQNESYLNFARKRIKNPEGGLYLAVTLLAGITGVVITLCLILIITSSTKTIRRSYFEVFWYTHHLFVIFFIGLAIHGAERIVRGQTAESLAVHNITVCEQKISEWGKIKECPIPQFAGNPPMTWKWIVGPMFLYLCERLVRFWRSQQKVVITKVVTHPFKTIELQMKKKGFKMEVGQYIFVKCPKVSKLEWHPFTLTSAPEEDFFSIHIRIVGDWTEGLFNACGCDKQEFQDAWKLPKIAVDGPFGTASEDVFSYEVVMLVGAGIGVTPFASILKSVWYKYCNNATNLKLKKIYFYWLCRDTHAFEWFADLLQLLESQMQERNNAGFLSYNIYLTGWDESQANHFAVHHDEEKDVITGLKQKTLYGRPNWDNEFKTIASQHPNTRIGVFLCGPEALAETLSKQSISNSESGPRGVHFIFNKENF

With `COCCOC(=O)N1C(=O)[C@@]2(c3cc(C#CCNC(N)=O)ccc31)[C@H](c1ccccc1OCCO)N1[C@H](c3ccccc3)[C@H](c3ccccc3)OC(=O)[C@H]1[C@@H]2C(=O)N1CCN(c2ncccn2)CC1`, the z-score in [1] was 0.981 (inactive); in assay [3], 2.11 (inactive); in assay [4] it was -0.313 (inactive); in [5] it was 0.793 (inactive); in assay [6] it was -2.06 (inactive); in assay [7] it was 2.82. Also, the z-score was 1.63 (inactive) in assay [8]; 1.09 (inactive) in [9]; -0.814 in assay [10]; 0.0249 in assay [11]; 0.457 in assay [12]; 1.37 in assay [13]. Moreover, the z-score in assay [14] is 0.541; in assay [15] it was 1.12; in assay [16], -1.76; in assay [17], 0.856 (inactive); in assay [18], -0.847; in [19], -0.859. Besides, the z-score in assay [20] was -1.27 (inactive). In assay [2], this compound had a composite z-score of 0.15.

Turning to `CO[C@H]1O[C@H](CO)[C@@H](OC(=O)Nc2ccc(C#N)cc2)[C@H](OC(=O)c2cc3ccccc3[nH]2)[C@H]1OC(=O)c1cc2ccccc2[nH]1`, the z-score was 2.89 (inactive) in assay [1]; 3.44 (inactive) in assay [3]; 0.178 (inactive) in assay [4]; 1.71 (inactive) in assay [5]; -0.418 (inactive) in assay [6]; 2.06 in assay [7]. For the same compound, the z-score in assay [8] was -3.9 (inactive); in assay [9], -0.214 (inactive); in [10], -4.49; in assay [11] it was 2.71; in assay [12], 0.221; in [13], 0.837. Moreover, the z-score is -2.28 in assay [14]; -0.909 in [15]; -1.55 in assay [16]; 0.53 (inactive) in [17]; -0.405 in assay [18]; -0.384 in [19]. Further, in assay [20], the z-score is -1.49 (inactive). In assay [2], this compound yielded a composite z-score of 0.254.

Regarding `C[C@H]1Cc2c(-c3ccccc3)nc3c(c2CO1)CN(CCOc1ccccc1)CC3`, the z-score in assay [1] was 0.503 (inactive); in assay [3] it was 1.65 (inactive); in assay [4], 0.407 (inactive); in assay [5], 0.301 (inactive); in assay [6], 0.0748 (inactive); in assay [7], 0.426. For the same compound, the z-score in assay [8] is 0.17 (inactive); in assay [9] it was -0.0187 (inactive); in assay [10], -0.605; in [11] it was 2.68; in assay [12], 0.173; in assay [13] it was 1.27. In addition, the z-score in assay [14] was 0.785; in assay [15], 0.11; in assay [16], 0.932; in assay [17], 0.281 (inactive); in assay [18] it was -0.324; in assay [19], -0.439. The z-score in assay [20] is -0.31 (inactive). Also, the composite z-score in [2] was -0.199.

Take `COC(=O)[C@H](C)NC(=O)[C@@H](C)CO`: the z-score in [1] was -0.534 (inactive); in assay [3], 0.295 (inactive); in assay [4], 0.451 (inactive); in [5], 0.372 (inactive); in [6] it was 0.665 (inactive); in assay [7], 0.656. In addition, the z-score is -0.371 (inactive) in [8]; -0.71 (inactive) in assay [9]; 0.468 in [10]; -0.562 in [11]; 0.945 in assay [12]; -0.524 in [13]. Also, the z-score in assay [14] is 0.363; in assay [15] it was -1.21; in assay [16], -0.355; in assay [17], -0.0968 (inactive); in assay [18], -0.04; in assay [19], 0.384. Further, the z-score in assay [20] is -0.939 (inactive). The compound further showed a composite z-score in [2] of 0.138.

Values taken from PubChem BioAssay.
